From PubChem BioAssay (NCI) come the findings set out here.

About 79,000 compounds went through this panel and 15% of them were active in at least one assay; those are over-represented in the sample as a whole. Active and inactive are the calls of the source. Cut-off read from the data, not from the text of the source: active = growth inhibition above about 70%; inactive = the rest.

This experiment can be described thus: NCI Yeast Anticancer Drug Screen. Data for the mec2-1 strain (AID 157). The following applies: S. cerevisiae mec2-1 strain, at 50.0 µM, hits give high values. How it is done: Growth inhibition of yeast strains with defined genetic alterations is measured as a screen for potential anti-cancer activity. Selected strains with alterations in DNA damage repair or cell cycle control were exposed to compounds and growth inhibition was measured relative to vehicle treated controls. The strain used in this assay is mec2-1
Take `C/C(=N/NC(=O)c1ccccc1O)c1ccc(/C(C)=N\NC(=O)c2ccccc2O)c2nc3cc(C)c(C)cc3nc12`: the growth inhibition was -14.3% (inactive).
As for `Cc1c(Cl)cccc1NC(=O)c1c(Cl)c(Cl)c(Cl)c(Cl)c1C(=O)O`, the growth inhibition is -1.35% (inactive).
For the molecule `NC(Cc1cccc(F)c1)C(=O)O` (stereo not given), the growth inhibition is -30.1% (inactive).
With `O=C(COc1ccc(Cl)cc1Cl)Nc1c(Cl)cc(Cl)cc1Cl`, the growth inhibition is 7.6% (inactive).
Then `CCOC(=O)c1ccc(NCc2nc3c([nH]2)c(=O)n(C)c(=O)n3C)cc1`, with -1.45% (inactive); and `COC/N=C(\NC#N)NCOC`, with -1% (inactive).
Take `Cc1sc2nc3n(c(=O)c2c1C)N=C(c1ccccc1)CS3`: the growth inhibition was -11.8% (inactive).
Then `CSc1nc(COC(=O)NC(C)C)c(COC(=O)NC(C)C)n1Cc1ccccc1`, with 3.7% (inactive).
Then `CCCCCc1c2nc(c(CCCCC)c3ccc([nH]3)c(CCCCC)c3ccc([nH]3)c(CCCCC)c3nc1C=C3)C=C2`, with -11.8% (inactive); and `O=CNNC(=O)CN1C(=O)c2ccccc2C1=O`, with -0.45% (inactive); and `NCCO`, with 1.15% (inactive).
As to `CN(C)C(=S)/N=c1\ssc(=S)n1Cc1cccs1`, the growth inhibition is -19.5% (inactive).
Regarding `CO[C@@H]1C=C[C@@]23c4cc5c(cc4CN(C[C@@H]2O)[C@H]3C1)OCO5`, the growth inhibition is -26.1% (inactive).
Then `NC1=C(Br)C(=O)c2[nH]c(=O)[nH]c(=O)c2C1=O`, with 7.6% (inactive).
With `O=S1(=O)COc2ccccc2-c2ncncc21`, the growth inhibition was -9.85% (inactive).
For `NC(Cc1ccc(O)cc1)C(=O)NCCS(=O)(=O)O` (stereo not given), the growth inhibition was 9.85% (inactive).
Then `c1ccc(-c2ccc3ncccc3c2)cc1`, with 3.5% (inactive); and `CCOC(=O)c1c(O)nc2sc3ccccc3n2c1=O`, with 12.7% (inactive); and `CCCCN(C)C(=O)C1=C(C)NC(C)=C(C(=O)N(C)CCCC)C1`, with -26.4% (inactive).
Then `O=[N+]([O-])c1ccc(-n2nnc3ccccc32)nc1`, with -4.85% (inactive); and `CCOc1ccc(NC(=O)CCCCCCCCC(=O)Nc2ccc(OCC)cc2)cc1`, with 3.2% (inactive).
For the molecule `NC(=O)SCC(N)C(=O)O` (stereo not given), the growth inhibition was -21.4% (inactive).
With `CC1CC(=O)Oc2ccccc21` (stereo not given), the growth inhibition is 5.7% (inactive).
Then `CCC(C=NCCBr)(CCC(=O)OC)CCC(=O)OC`, with 16.2% (inactive).
Take `CCOC(=O)CCCl`: the growth inhibition is 15.6% (inactive).
Then `O=C(O)c1nc2ccccc2c(=O)[nH]1`, with -4.25% (inactive); and `COc1ccc2c(c1OC)C(=O)C2`, with 12.1% (inactive); and `COc1cc([C@H]2c3[nH]c4ccccc4c3C[C@H]3COC(=O)N32)cc(OC)c1O`, with 9.85% (inactive).
Then `Cc1cc(C)c(CC#N)s1`, with -12.1% (inactive); and `CCOC(=O)c1ccc(CCCN)cc1`, with -13.2% (inactive).
For `Cc1ccn2c(-c3ccccc3)nnc2c1`, the growth inhibition was -17.7% (inactive).
As to `Cc1ncc(CN2CSC(CCO)C2C)c(N)n1` (stereo not given), the growth inhibition is 8.4% (inactive).
`Nc1ccccc1/C(O)=C1/CCOC1=O`: the growth inhibition is -23.6% (inactive).
`O=[N+]([O-])c1ccc(N=Nc2c(O)[nH]c3ccc(Br)cc23)cc1`: the growth inhibition is -20.2% (inactive).
Then `COc1ccc2[nH]c(C)cc2c1CN`, with -14.3% (inactive); and `COc1ccc(C2OC3=Nc4ccccc4NC3C2=O)cc1OC` (stereo not given), with 16.3% (inactive).
Then `CSc1nc(C)cc(=O)n1C1OC(COC(C)=O)C(OC(C)=O)C(OC(C)=O)C1OC(C)=O` (stereo not given), with -13.6% (inactive); and `COc1cc(C)c(O)c(C/C=C(\C)CC2=C[C@@]3(C)CCC[C@@]3(C)[C@]3(CC(O)C(C)(C)O3)O2)c1` (stereo not given in full), with 6.2% (inactive); and `CC(=O)/C=C/c1ccc(C)cc1`, with 9.9% (inactive).
With `COc1ccc(OC)c(-c2nc3ccccc3c(=O)[nH]2)c1`, the growth inhibition is 10.8% (inactive).
